# ATXN2 expr inh: inhibitors of ATXN2 expression | 360,000 tested, 0.72% active | HEK-293 ATXN2-luciferase reporter, luminescence, 24 h | AID 1745845 | Potency, µM (highest dose often 57 µM), without a hit: at the top dose activity change, negative = inhibition, most hits filed as inhibitors; note: potency is the fitted concentration of half-maximal effect; % is set by controls: 0 for no effect and ±100 for the full control effect; nearly all actives have a fitted effect of over 55% in size
#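 ATXN2-luciferase reporter cells (luciferase flanked by upstream and downstream ATXN2 gene portions) were treated 24 h at 37 °C with compounds at up to 57 uM. SteadyGlo luminescence gave expression; GF-AFC fluorescence gave viability.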
# S2 tox: viability counter-screen for ATXN expression inhibitors | Potency, µM (top dose mostly 56.7 µM), actives largely listed as cytotoxic | S2 cells (HEK-293 line with an ATXN2-luciferase reporter) viability, CellTiter-Fluor protease fluorescence, 24 h | AID 651635 | 400,000 tested, 0.49% active; note: potency is the fitted concentration of half-maximal effect; nearly all actives have a fitted effect of over 40% in size
# IL-1B inflam inh: inflammasome signaling inhibition, IL-1 beta readout | THP-1 LPS/ATP IL-1B secretion, AlphaLISA, 16 h; active compounds read low | 360,000 tested, 4.7% active | activity change, % at 57.5 µM | AID 743279; in the data active = activity change below about -50%; inconclusive = mostly about -30% to -49%; note: % is set by controls: 0 for no effect and ±100 for the full control effect
#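 Secreted IL-1B measured by AlphaLISA bead assay after 16 h compound exposure of THP-1 cells; compounds (final up to 57.5 uM) added 1 h before LPS (250 ng/mL) and ATP (1.25 mM) stimulation; lower signal means less secretion.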
# MCF10A rereplic: inducers of DNA re-replication in MCF 10A breast cells; MCF 10A DNA re-replication, Hoechst nuclear intensity, 48 h; 350,000 tested, 2.9% active; Potency, µM (top dose mostly 46.1 µM), inactives show at the top dose activity, positive = re-replication, usual class: activators; note: potency is the fitted concentration of half-maximal effect; % of control where 0% means no effect; nearly all actives have a fitted effect of over 50% in size
# SW480 rereplic: inducers of DNA re-replication in SW480 colon cancer cells. 340,000 tested, 1.8% active. Potency, µM (doses to about 46.1 µM), for inactives: at the top dose re-replication activation, actives largely listed as activators. SW480 DNA re-replication, Hoechst DNA content imaging, 48 h. AID 624297; note: potency is the fitted concentration of half-maximal effect; % of control where 0% means no effect; nearly all actives have a fitted effect of over 55% in size
#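 Treated cells incubate 48 hr (37 C, 5% CO2), are stained 40 min with Hoechst, and nuclear fluorescence is enumerated; a rise in nuclei with high DNA signal marks re-replication.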
# PINK1 modulator: PINK1 expression modulation. PINK1 immunofluorescence, high-content cytometry, 24 h. AID 624263. 410,000 tested, 0.2% active. Potency, µM (doses to about 76.6 µM), for inactives: top-dose activation (PINK1 increase), actives largely listed as activators; active = well fitted activation curve with a large enough effect; inconclusive = small, poorly fitted or top-dose-only effect; cell line not stated here; note: potency is the fitted concentration of half-maximal effect; % of control where 0% means no effect; nearly all actives have a fitted effect of over 65% in size
#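 Compound titrations (5 concentrations, 24 h) on a stable cell line; DMSO and CCCP controls. Endpoint: fixed-cell PINK1 immunofluorescence with mitochondrial, cell and nuclear markers, scanned by microplate cytometer.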
# * marks the source's active call; other numbers are inactive results; i = inactive; ? = inconclusive; · = not tested or not shown. An excerpt weighted towards active compounds, which were near 7.1% of everything screened. Unless noted, calls come from the whole dose curve; as a rule, active = well fitted curve in the direction sought with a large enough effect; inconclusive = small, poorly fitted or top-dose-only effect, or another doubt; inactive = no such curve, though single readings can be large; an effect the other way counts as inactive or inconclusive.
SMILES,ATXN2 expr inh,S2 tox,IL-1B inflam inh,MCF10A rereplic,SW480 rereplic,PINK1 modulator
C[C@@H]1CN([C@@H](C)CO)C(=O)CCCn2nncc2CO[C@H]1CN(C)S(=O)(=O)c1ccc(-n2cccn2)cc1,-12%,i,-8,·,·,3%
COc1ccc(C(=O)Nc2ccc(N3CCCC3)cc2)cc1Br,2%,i,-10,-3%,-9%,3%
CS(=O)(=O)c1ccc(Sc2nc3ccccc3s2)c([N+](=O)[O-])c1,?,?,-121*,?,7.3µM*,-3%
CCOC(=O)C1CCCN(C(=O)c2cc(Nc3ccc(OC)c(OC)c3)nc3ccccc23)C1 (centres undefined),6%,i,-93*,11%,3%,2%
CC(C)C(=O)C1=Cc2cc([N+](=O)[O-])ccc2OC1N1CCOCC1 (centres undefined),·,i,-16,?,-5%,-1%
Cc1cccn2c(=O)c3cc(C(=O)NCc4ccccc4)c(=N)n(CCCN4CCOCC4)c3nc12,-34%,·,-28,14%,5.2µM*,2%
COCCCNC(=O)c1c(N)n(/N=C/c2cccs2)c2nc3ccccc3nc12,-33%,i,1,?,7.3µM*,4%
COc1cc(C(=O)NS(=O)(=O)c2ccccc2C)ccc1Cc1cn(C)c2ccc(NC(=O)OC3CCCC3)cc12,39µM*,i,·,21µM*,1%,·
CC(C)c1cccc(C(C)C)c1NC(=O)CCl,-26%,i,-83*,0%,22%,-4%
Cc1cc2c(cc1NC(=O)c1ccccc1C)n(C)c(=O)c(=O)n2C,4%,i,·,·,·,-1%
CCO[C@H]1[C@H](NC(=O)c2cccnc2)c2ccccc2C12CCN(C(=O)c1cc(C)n(C)n1)CC2,·,i,·,·,·,0%
COc1ccc(C(=O)C(=O)N2CCN(c3ccccc3F)CC2)cc1,·,·,-15,·,·,·
CCOc1ccc(NC(=O)CN(C)C(=O)c2cc(-c3ccc(OC)cc3)nc3ccccc23)cc1OCC,9%,?,-4,16µM*,3%,4%
CN(C)CCC=C1c2ccccc2C=Cc2ccccc21,?,?,?,1%,?,6%
COc1ccc(C(=O)C2CCCN(Cc3cccn3-c3cccnc3)C2)cc1OC (centres undefined),·,i,0,-13%,20%,8%
COc1ccc(CN2CCN(Cc3cc(=O)oc4cc(C)ccc34)CC2)c(OC)c1OC,-37%,i,-1,6.5µM*,10%,-1%
Cc1nc2cc(NC(=O)C3CC34CCN(Cc3ccc(O)c(Cl)c3)CC4)ccc2s1 (centres undefined),·,i,·,·,·,-1%
O=C1C=C(c2ccccc2)C(=O)N1Nc1ccccc1,?,?,-101*,?,?,-6%
O=C(Nc1cccc(NC(=O)c2ccco2)c1)c1cccc(Br)c1,-11%,i,-61*,7%,-8%,2%
O=C(Nc1ccc(Cl)cc1)Nc1nnc(SCc2ccccc2)s1,0%,i,-17,0%,-5%,2%
COc1ccc(C2Nc3ccccc3C(=O)N2Cc2ccccc2)cc1COc1ccc([N+](=O)[O-])c(C)c1 (centres undefined),·,·,·,·,·,1%
Cc1occc1C(=O)NCCCCNC(=O)c1ccoc1C,0%,i,-14,?,-4%,0%
COC(=O)[C@@H]1CCCN1C(=O)c1c(OC)cc(=O)n2c1CCN(Cc1ccc3cccnc3c1)CC2,·,i,·,·,·,2%
